Pf Dd2 inh: qHTS Primary assay for Inhibitors of Plasmodium falciparum Dd2 growth in vitro | P. falciparum Dd2 growth, SYBR Green, 72 h | Potency, µM (doses to about 28.9 µM), most hits filed as inhibitors | actives 4.3% (n = 120,000); active means well fitted inhibition curve with a large enough effect; further: nearly all actives have a fitted effect of over 65% in size
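Readout: SYBR Green fluorescence, 485 nm excitation, 535 nm emission, after ~16 h lysis at 37C. Before that, Dd2-infected red cells (2.5% hematocrit) grew 72 h with compound, 29 uM top final concentration.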
A number is an active result; n = inactive; [ ] = remark or other dose. The entries come from a sample that favours hits as a whole.

SMILES | Pf Dd2 inh
COCC(=O)N1CCc2nc(-c3ccc(Cl)cc3)nc(-c3ccccc3)c2C1 | n
COc1ccccc1C(=O)N1CCC2(CC1)c1nccn1-c1ccccc1CN2CC(C)C | 0.89µM
COc1ccc(OC)c(NC(=O)CSc2c3c(nc4cc(Cl)ccc24)CCCC3)c1 | 8.91µM
Cc1ccccc1C(=O)Nc1cccc(NC(=O)c2ccc(C(C)(C)C)cc2)c1 | 13µM
COc1ccc(C(C(=O)O)N2CCN(c3ccc(F)cc3)CC2)c(OC)n1 (stereo not drawn) | n
COc1cccc(Cn2nnc3c(=O)[nH]c(C4CCCN(C(=O)c5ccc(C)cc5)C4)nc32)c1 (stereo not drawn) | 10µM
CN(Cc1ccc(F)cc1)Cc1cncs1 | n
O=C(Nc1ccccc1)N1CCC(Oc2ncccc2C(=O)N2CCCCC2)C1 (stereo not drawn) | n
CC(=O)Nc1cccc(NC(=O)Cc2csc(COc3cccc(C)c3)n2)c1 | n
CC(C)CCNC(=O)CCc1nnc(-c2ccc(OC(C)C)cc2)[nH]c1=O | n
COc1ccc(CN2C[C@H](O)C[C@H]2c2nc(-c3cccc([N+](=O)[O-])c3)no2)c(OC)c1OC | n
c1nc(-c2cc(NC3CCNCC3)nc3[nH]ccc23)c2sccc2n1 | n
Cn1cc(CNS(=O)(=O)c2cccc(C(=O)NCC3CCOC3)c2)cn1 (stereo not drawn) | n
COc1ccc(-c2nc(CN3C(=O)CN=C(c4ccccc4Cl)c4cc(Cl)ccc43)c(C)o2)cc1OC | 13µM
O=C(O)C[C@@H]1CCN(C(=O)C(=O)O)C[C@@H]1CC1=NCCc2ccccc21 | n
Cc1ccc(-c2ccc3nnc(CNC(=O)COc4ccccc4)n3n2)cc1 | n
COc1ccccc1C(=O)N1CCC2(CC1)c1nccn1-c1ccccc1CN2C | n[5.79 µM]
CCOc1ccc(C2Cn3nnc(-c4nc(-c5ccccc5Cl)no4)c3CO2)cc1 (stereo not drawn) | n
O=C(COc1ccccc1)N1CC[C@H]2COC(=O)N2c2cc(F)ccc2C1 | n
Cc1nc(-c2ccc(OC3CCN(C(=O)NC4CCCCC4)C3)cc2)no1 (stereo not drawn) | n[5.79 µM]
O=C(Cc1c[nH]c2ncc(-c3ccncc3)cc12)NCc1cccnc1 | 5.01µM
Cc1nnnn1CCC(=O)N[C@@H]1COCC[C@@H]1OCc1cscn1 | n
COc1ccc(CC(=O)NCc2ccc3c(c2)CCN3C(=O)c2ccc(Cl)cc2)cc1OC | n
Cc1cccc(N2CCN(c3nc4ccccc4c4nnc(C)n34)CC2)c1C | 0.89µM
COc1ccc(OC)c2nc(-c3cccc(Cl)c3)c(CN3CC(O)C3)cc12 | n
SMILES | Pf Dd2 inh
Cc1ccc(NC(=O)CN2C(=O)C3(SCC(=O)N3c3ccc(F)c(F)c3)c3ccccc32)c(C)c1 (stereo not drawn) | 14µM
COc1cc(NC(=O)c2c(OC)cc(=O)n3c2CCCC3)cc(OC)c1 | n
O=C1CCN(C(=O)C2CCCC2)CCCC(c2nc(-c3ccccc3)no2)CCN1 (stereo not drawn) | n
CCn1cc(CN2CCc3nn(CC4CC4)c(=O)n3CC2)cn1 | n
CCOc1ccc(-n2nc3ccc(NC(=O)COc4ccccc4)cc3n2)cc1 | n
CCC(=O)N1CCC2(CC1)CC(C(=O)N1CCOCC1)N(C)C2 (stereo not drawn) | n
CCN(CC)S(=O)(=O)c1ccc(OC)c(NC(=O)c2sc3ccccc3c2Cl)c1 | n
NC(=O)C1(c2nc(COc3ccccc3)nn2-c2ccc3c(c2)OCO3)CC1 | n
CC(c1cccc(-c2nc3c(cc2C(N)=O)CCC3)c1)N1CCCC1 (stereo not drawn) | n
O=C(NCc1cc(F)ccc1F)C1Cn2cccc2C(=O)N1Cc1ccccc1 (stereo not drawn) | n
O=C(Cc1cccnc1)N1[C@H]2CC[C@@H]1c1cnc(-c3ccc(F)cc3)nc1C2 | n
COc1cccc(CN2CCNc3cnc(Nc4ccccc4)cc3C2)c1 | n
COc1ccccc1N1CCN(C(=O)C[C@@H]2CCNC[C@@H]2Cc2cc(-c3ccccc3)on2)CC1 | n
Cc1cc(CN2CCN(C(=O)CNC3CC3)CC(C(=O)O)C2)on1 (stereo not drawn) | n
COc1ccc(NC(=O)Cc2c[nH]c3ncc(-c4ccccc4)cc23)cc1 | n
O=S(=O)(NC[C@H]1C[C@@H]2CCN1C[C@@H]2CN1CCc2ccccc21)c1ccc(Cl)cc1 | n
CCc1ccc(C(=O)N2[C@@H]3CC[C@H]2CC(NC(=O)c2ccncc2)C3)cc1 (stereo partly drawn) | n
COc1ccc(-c2nc3sc(CCNC(=O)c4ccc(C(C)(C)C)cc4)c(C)n3n2)cc1 | 1.12µM
COc1ccc(-c2cc([C@H]3CN4CC[C@H]3C[C@@H]4CNS(=O)(=O)c3ccc(Cl)cc3)n(C)n2)cc1OC | 0.63µM
Cc1ccc(C(=O)NC[C@H]2O[C@@H](CC(=O)N3CCN(c4ccccc4)CC3)[C@H](O)[C@@H]2O)cc1 | n
Cc1ccc(CCNC(=O)C2CCN(C(=O)c3nnn4c3COC(c3ccc(C)cc3)C4)CC2)cc1 (stereo not drawn) | n
CC(C)C1=NOC2(CCN(S(C)(=O)=O)CC2)C1 | n
CCC(CC)c1cc([C@H]2CN3CC[C@H]2C[C@@H]3CNC(=O)c2cc(OC)c(OC)c(OC)c2)nc(-c2ccncc2)n1 | n
CCCn1c(C)cnc1CC1CCCN(C(=O)CCOC)C1 (stereo not drawn) | n
COc1cccc(C(=O)Nc2ccc(NC(=O)c3ccc(C(C)(C)C)cc3)cc2)c1 | n
SMILES | Pf Dd2 inh
COc1ccc(CNC(=O)[C@@H]2CCC[C@@H](NC3CCOCC3)CN(C)C(=O)C2)cc1 | n
CCc1ccccc1NC(=O)Cn1c(=O)ccc2cc(S(=O)(=O)N3CCCC3)ccc21 | n
Cc1cnc(CC2CCN(C(=O)NC(C)(C)C)CC2)n1Cc1ccc(F)cc1 | n
Cn1nc(C(=O)N2CCc3nn(CC4CC4)c(=O)n3CC2)c2ccccc21 | n
COc1cc2c(cc1OCc1ccccc1)N(C(=O)c1ccccc1OC)CC21CCN(C)CC1 | 4µM
CC(C)CN1Cc2ccccc2-n2ccnc2C12CCN(C(=O)C(C)C)CC2 | n[5.79 µM]
CCC(=O)N1CCC(Cc2ncc(C)n2C2CC2)C1 (stereo not drawn) | n
O=C(NC1CCc2nn(CC3CC3)c(=O)n2CC1)c1ccc2cc[nH]c2c1 (stereo not drawn) | n
COc1ccc(NC(=O)c2ccc(CN3C(=O)NC4(CCOCC4)C3=O)cc2)cc1OC | n
Cc1nc(N2CCC(NC(=O)c3ccccc3Cl)CC2)cc(C(F)(F)F)n1 | n
COc1ccc(-c2noc(CC3CCN(C(=O)Cc4ccsc4)CC3)n2)cc1 | n
Cc1cc(CNC(=O)[C@@H]2CCC[C@@H](NCc3cccnc3)CN(C)C(=O)C2)no1 | n
O=C1NCN(Cc2ccc(Cl)cc2)C12CCN([S+](=O)([O-])c1cccs1)CC2 | n
COc1ccc(CN2Cc3cc(NC(=O)Cc4cccs4)ccc3OC(C)C2=O)cc1 (stereo not drawn) | n
O=C(NCCc1cnc[nH]1)c1ccc2nc(-c3ccc(F)cc3)cn2c1 | 10µM
CC1=C[C@@H](CN2CCN(CCO)CC2)[C@H](C(C)C)C[C@H]1Cc1nnc(-c2ccc([N+](=O)[O-])cc2)o1 | 2.51µM
CO[C@H]1C(=O)N(C(C)C)[C@H]1C1CCN(S(=O)(=O)Cc2ccccc2)CC1 | n
CCCNC(=O)N[C@@H]1C[C@H](Cn2cc(C3CC3)nn2)[C@@H](O)[C@H]1O | n
O=C(NCCc1noc(C2CC2)n1)C1CCC1 | n

Compound activity: PubChem BioAssay, National Center for Advancing Translational Sciences (NCATS)
